Assay results published in PubChem BioAssay AID493240 (Broad Institute, 2011).
In all, about 1,300 compounds went through this assay and about 270 (21%) were called active. Not all results are given here. Measured potencies and affinities stand elsewhere. A number with no mark means an inactive call. No rule for the calls is given here.

Experiment: cytotoxicity in parental SK-MEL-5 melanoma cells – cell-based, CellTiter-Glo, cherry-picked, set 3, orthogonal assay for MITF inhibitor project, dose response (AID 493240)
Details: SK-MEL-5 viability, ATP luminescence (CellTiter-Glo), 24 h; series mostly up to 35 µM; activity change, negative = viability loss: at the top concentration

Compound	activity change, negative = viability loss [%]
CCC(=O)OCCNc1cc(Sc2nccn2C)c2nonc2c1[N+](=O)[O-]	-33.1
O=C1c2ccccc2C(=O)N1CCSc1ccccc1	-4.55
CN(c1ccc2nc3ccccc3c(=O)n2n1)C1CCCCC1	-39.1
O=C(CCl)Nc1cn(-c2ccccc2)nc1-c1ccccc1	-17.3
Cc1ccc(NC(=O)c2cc(-c3cccs3)on2)cc1	2.76
Cc1ccc2oc(C(Cl)(Cl)Cl)cc(=O)c2c1	-6.41
O=C(CCl)N1c2ccccc2CCc2ccccc21	-16.3
Cc1ccc(NC(=O)/C=C/c2ccc([N+](=O)[O-])s2)c(C)c1	18.1
CCCOc1ccc(C(=O)C(CN2CCCC2)c2ccccc2)cc1 (centres undefined)	-40
CCSC1(SCC)N=C(N)C2(C#N)C(c3ccc(F)cc3)C12C#N (centres undefined)	-37.1
O=C(CCCc1ccccc1)Nc1cccc(C(=O)O)c1	-5.13
O=C(CSCc1c(F)cccc1F)Nc1ccccc1	2.98
CSc1nc(N)n2nc(-c3ccc(Cl)cc3)cc2n1	-3.88
N#C/C(=C\C=C\c1ccccc1[N+](=O)[O-])C(=O)NC1CCCCC1	-38.9
CN(C)c1nc(-c2ccccn2)nnc1-c1ccccc1	-10.7
CCOc1cc(/C=C\[N+](=O)[O-])ccc1OCC(=O)N1CCOCC1	-19.4
CS(=O)(=O)c1ccc2nc(NC(=O)c3ccccc3Br)sc2c1	-3.07
COc1ccc(-n2ncc3c(N4CCCCC4)ncnc32)cc1	-42.2
CN(C)c1cc[n+](CC(=O)c2ccc(-c3ccccc3)cc2)cc1	-43.2
COc1cccc(NC(=O)c2cnn(-c3ccccc3)c2C)c1	-15.4

Compound	activity change, negative = viability loss [%]
CN1CCN(CCCOc2ccc(-c3ccccc3)cc2)CC1	-25.3
O=C(CCl)N1N=C(c2ccco2)CC1c1cccs1 (centres undefined)	-17.2
CC(C)(C)OC(=O)N1CCN(C(=O)c2nc[nH]c2C(=O)N2CCN(c3ccccc3)CC2)CC1	-30.5
COCC(C)Nc1ncnc2c1cnn2-c1ccc(Cl)cc1 (centres undefined)	-19.2
CC1CCCC(C)N1CCCNC(=O)c1cc2c(s1)-c1ccccc1OC2 (centres undefined)	-37.3
C=CCn1c(C)cc(C(=O)CN2C(=O)c3ccccc3S2(=O)=O)c1C	11
N#C/C(=C\c1c[nH]c2ccccc12)C(=O)NC1CC1	7.49
COc1cccc(N2CCN(C(=O)c3ccc(CS(=O)c4ccccc4Cl)o3)CC2)c1 (centres undefined)	-4.04
C=C1C(=O)C2=CC1CCC(=O)C1(C)CCC(OC(C)=O)C(C)(C)C1CC2O (centres undefined)	-28.8
O=C(CCCc1ccccc1)N1CCN(C2CCCCC2)CC1	7.11
NC(=O)c1ccccc1NC(=O)/C=C/c1cccc(Cl)c1	11.7
CC(C)C(=O)Nc1ccc2nn(-c3ccc(F)cc3)nc2c1	-0.986
Cc1cc(/C(N)=N/OC(=O)c2ccc(Cl)cc2)no1	-18.9
COc1ccccc1OCCN1CSC(=S)N(C)C1	-15.7
CC(=O)CSc1ccc(-c2nc3cc(C)c(C)cc3[nH]2)cn1	-37.4
Cc1[nH]n(-c2ccccc2)c(=O)c1N=Nc1cccc(C(=O)O)c1	-11.8
CCOc1ccc(/C=C2\SC(=S)N(CCC(=O)O)C2=O)cc1	0.219
CC(=O)c1cccc(NC(=O)/C=C/c2ccc([N+](=O)[O-])s2)c1	-10.7
COc1ccccc1-c1nnc(-c2ccc(C)cc2)o1	-16.4
COc1ccccc1-c1nc(-c2ccc(C)nc2OC)no1	-15.3

Compound	activity change, negative = viability loss [%]
O=C(O)c1ccc(N/N=C/c2ccc(OC(=O)c3cccc(Cl)c3)cc2)cc1	-5.62
O=C(Nc1ccccc1N1CCOCC1)c1ccc([N+](=O)[O-])o1	-14.6
CN1CCN(c2ccc(NC(=O)c3ccc([N+](=O)[O-])o3)cc2Cl)CC1	-18
CCC(=O)N1CCN(c2ccc(Cl)cc2NC(=O)c2ccc([N+](=O)[O-])o2)CC1	-1.93
Cc1cccc(NC(=O)c2ccc([N+](=O)[O-])o2)c1C	-14.7
CCCC(=O)N1CCN(c2ccc(NC(=O)c3ccc([N+](=O)[O-])o3)cc2Cl)CC1	-25.5
CC(C)C(=O)N1CCN(c2ccc(NC(=O)c3ccc([N+](=O)[O-])o3)cc2Cl)CC1	-41.7
CCn1c(=O)c([N+](=O)[O-])c(Cl)c2ccccc21	-28.7
CC(=O)N/C(N)=N/c1nc(=O)c2ccccc2s1	-6.17
COc1ccc(C(=O)/C=C(\C)Nc2ccc3c(c2)OCO3)cc1	-19.4
Clc1nccnc1N/N=C/c1ccc(Br)cc1	-42.9
COc1cc(/C=C/C(=O)N2CCC=CC2=O)cc(OC)c1OC	-45.6
CC(=O)Nc1cccc(-c2nnc(-c3ccccc3)o2)c1	-2.04
Cc1ccc(C(=O)Nc2cnc3ccccc3c2)cc1	-22.4
O=C(O)CSCC(=O)Nc1ccc(C2CCCCC2)cc1	-2.59
Cc1c(C#N)c(NC(=O)CCl)n(Cc2ccccc2)c1C	-7.66
CCOc1cc(NC(=O)CCl)c(OCC)cc1NC(=O)CCl	-12.5
O=C(CCl)Nc1cccc(Oc2ccccc2)c1	-21.8
O=[N+]([O-])c1cc(S(=O)(=O)N2CCCCCC2)ccc1F	-40.5
